Assay outcomes from PubChem.
Statin myotox sup = suppressors of statin myotoxicity in C2C12 myotubes, primary screen, cell-based, single point, plate reader | 330,000 tested, 0.78% active | rescue of ATP level, % at 7.49 µM | C2C12 myotubes + simvastatin, ATP luminescence, 48 h; scaled: DMSO 0, geranylgeraniol control 100;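 active = mean ATP rescue above about 67%, or every replicate alone reaching that limit, limit read from the data, passing the limit was not always enough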;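 note: myotubes were challenged with 10 µM simvastatin during compound exposure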
PGC1a acetyl inh = inhibitors of PGC1a acetylation signal, primary screen, cell-based, U2OS, AlphaScreen, inhibitor mode; 350,000 tested, 0.17% active; AlphaScreen anti-acetyl-lysine; with virally co-expressed GCN5 acetyltransferase; inhibition, % at 15.6 µM; AID 651687, 2012;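 active = every replicate shows inhibition of at least 40%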;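 note: 0% = neutral control wells and 100% = positive control wells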
AI-2 QS mod = Vibrio harveyi AI-2 quorum sensing modulators, primary screen, JMH597 strain, luminescence/OD600 ratio. Vibrio harveyi JMH597 AI-2 luminescence/OD600 ratio, 9 h; active compounds read low; strain lacks LuxN and CqsS sensors; 0 = neutral-control median. activity change, % at 7.5 µM. 300,000 tested, 0.4% active. AID 2094, 2009; in the data active = activity change below about -75%, passing the limit was not always enough;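 note: luminescence divided by OD600 gain over 9 h not by final OD600 alone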
Rce1 inh = yeast Rce1p protease inhibitors, primary screen, biochemical, fluorescence, cell-free homogeneous. calls only. AID 2563, 2010. yeast membranes, quenched prenylated peptide cleavage fluorescence. 290,000 tested, 0.27% active. CAAX prenyl protease 2 (Saccharomyces cerevisiae (strain ATCC 204508 / S288c)), Q03530;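 active = fall in fluorescence gain of 50% or more versus controls, with final raw signal at or below 3038400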;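 note: plate controls were neutral control wells for no effect and wells lacking membranes for full effect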
Target sequence (Q03530 whole entry, looked up): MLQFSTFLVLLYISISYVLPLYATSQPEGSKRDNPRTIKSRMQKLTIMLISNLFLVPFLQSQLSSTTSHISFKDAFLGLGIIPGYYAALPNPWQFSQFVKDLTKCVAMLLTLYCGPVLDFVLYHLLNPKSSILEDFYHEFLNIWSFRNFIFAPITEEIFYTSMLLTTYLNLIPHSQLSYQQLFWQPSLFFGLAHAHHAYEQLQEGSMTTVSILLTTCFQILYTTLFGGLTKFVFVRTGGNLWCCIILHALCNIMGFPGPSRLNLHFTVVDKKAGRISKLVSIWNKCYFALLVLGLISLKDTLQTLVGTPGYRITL
HIF activator = HIF pathway transcriptional activators, primary screen, cell-based, U2OS HRE-luciferase, luminescence; activation, % at 7.5 µM (by protocol); U2OS HRE-luciferase reporter; normalized: DMSO 0%, desferrioxamine 100%; AID 1910, 2009; 300,000 tested, 0.32% active;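 active = mean activation of at least 10% of the iron chelator positive control signal, with at least half of replicates also reaching 10%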
* = called active by the depositor; i = inactive; · = no result shown; + = active, no number. Most compounds without a hit are left out; they make up all but 1.3% or so of the library.

SMILES | Statin myotox sup | PGC1a acetyl inh | AI-2 QS mod | Rce1 inh | HIF activator
CCCNC(=O)N1CC2(C1)[C@H](c1ccccc1)[C@@H](CO)N2C(=O)c1ccncc1 | · | -1 | · | · | ·
Cc1ccc(O)c(-c2[nH]ncc2C(=O)c2ccc(Br)cc2)c1 | -1 | · | -10 | i | 0
COc1ccccc1S(=O)(=O)N[C@H]1CC[C@@H](CC(=O)NCc2cccc(F)c2)O[C@@H]1CO | -10 | -1 | · | · | ·
CCc1cc[n+](-c2nc([O-])sc2C=O)cc1 | 108* | 7 | 28 | i | 0
C[C@@H]1CN([C@@H](C)CO)C(=O)Cc2cc(NC(=O)CCCCCC(=O)Nc3ccccc3N)ccc2O[C@@H]1CN(C)Cc1ccccc1 | 42 | -2 | · | · | ·
COc1ccc2nc(-c3cccc(N)c3)[nH]c2c1 | -36 | -9 | 4 | i | 13*
C[C@@H]1CN([C@H](C)CO)C(=O)Cc2cc(NC(=O)NC3CCCCC3)ccc2O[C@H]1CN(C)Cc1ccc2c(c1)OCO2 | 19 | -15 | · | · | ·
Cc1ccc2nc(-c3cccc(NC(=O)c4ccc5c(c4)OCCO5)c3)oc2c1 | 110* | -8 | 16 | i | 1
CCOC(=O)c1sc(NC(=O)c2ccco2)nc1C | · | 21 | 12 | i | ·
O=C(/C=C/c1ccccc1Cl)N1CCOCC1 | -2 | -19 | 11 | i | 1
C[C@@H]1CCCCO[C@H](CN(C)C(=O)Nc2cccc3ccccc23)[C@@H](C)CN([C@@H](C)CO)C(=O)c2cc(N(C)C)ccc2O1 | 38 | -4 | · | · | ·
Cc1ccc(O)c(NC(=O)c2cc(-c3cccs3)on2)c1 | 213* | -7 | -11 | i | 3
COc1ccc(-n2c(Cc3ccccc3)nnc2SCc2ccc([N+](=O)[O-])cc2)cc1 | · | · | 53 | · | -1
C(=N\Nc1nc2ccccc2[nH]1)/c1cccc2nccnc12 | -23 | 8 | -4 | i | 47*
CCOC(=O)N1CCN(C(=O)CSCC(=O)Nc2nc(-c3ccc4c(c3)OCO4)cs2)CC1 | 122* | -18 | · | · | ·
S=C1N(c2ccccc2)C(c2ccccc2)N2CCCN12 (configuration not stated) | 132* | -2 | 24 | i | -26
COc1ccccc1CN(C)C[C@@H]1OCc2cn(nn2)CCCC(=O)N([C@@H](C)CO)C[C@@H]1C | 2 | -6 | · | · | ·
Cc1cc(N2CCN(S(=O)(=O)Cc3ccccc3)CC2)n2ncnc2n1 | 4 | -2 | 4 | i | 0
COc1ccccc1C#Cc1ccc([C@@H]2[C@H]3CN(C(=O)C4CC4)CCCCN3[C@H]2CO)cc1 | · | -20 | · | · | ·
COCC#Cc1cnc2c(c1)C(=O)N([C@@H](C)CO)C[C@H](C)[C@@H](CN(C)Cc1ccc(-c3ccccc3)cc1)O2 | · | 1 | · | · | ·
CN1CCN(S(=O)(=O)c2ccc3ccccc3c2)CC1 | 1 | 2 | 27 | i | 0
CO[C@H]1CN(C)C(=O)c2ccc(NC(=O)C3CCOCC3)cc2OC[C@H](C)NC[C@@H]1C | · | -2 | · | · | ·
CC(=O)c1c(C)[nH]c(C(=O)CSc2nnc(C3CCCCC3)n2N)c1C | 122* | -14 | 23 | i | 1
CCCS(=O)(=O)N1CCCC(C(=O)NCCCOC(C)C)C1 (configuration not stated) | · | 64* | 15 | i | 0
CS(=O)(=O)N1CC2(C1)[C@H](c1ccccc1)[C@@H](CO)N2C(=O)C1CCC1 | · | 10 | · | · | ·
SMILES | Statin myotox sup | PGC1a acetyl inh | AI-2 QS mod | Rce1 inh | HIF activator
COc1cccc(NC(=O)CSc2nnc(-c3cc(-c4ccccn4)nc4ccccc34)o2)c1 | 83* | 0 | 24 | i | -1
Cc1cccc2sc(N(CCN(C)C)C(=O)c3ccc4ccccc4c3)nc12 | 4 | -1 | 4 | + | 0
C[C@@H]1CN([C@H](C)CO)C(=O)Cc2cc(NC(=O)C3CC3)ccc2O[C@H]1CN(C)Cc1ccc(Oc2ccccc2)cc1 | 32 | 4 | · | · | ·
COc1ccc(NC(=O)[C@H](Cc2c[nH]c3ccccc23)NC(=O)[C@@H]2Cc3ccccc3CN2)cc1 | -6 | 63* | 46 | · | 1
C[C@]1(C(=O)NC2CC2)c2ccccc2C(=O)N(Cc2cc(C(F)(F)F)cc(C(F)(F)F)c2)[C@H]1c1ccc(CO)cc1 | · | -4 | · | · | ·
CCOc1ccccc1N(CC(=O)N/N=C/c1cc(Br)ccc1OC)S(C)(=O)=O | · | · | 9 | i | 26*
O=C(O)c1ccc(N/N=C/c2cccc(F)c2)cc1 | · | · | -79* | i | 1
C(=N\Nc1nc2ccccc2[nH]1)/c1ccc2ncccc2c1 | -19 | 49* | 6 | i | -3
O=C(NC1CCCC1)N1CC(=O)N2[C@H](CO)[C@@H](c3ccc(-c4cccnc4)cc3)[C@@H]2C1 | · | 8 | · | · | ·
CCOC(=O)/C(N=Nc1ccc(F)cc1)=C(/O)c1ccc([N+](=O)[O-])cc1 | · | -8 | 16 | i | 14*
COCc1nnc(NC(=O)c2cc(Cl)ccc2OC)s1 | 5 | · | 15 | i | 877*
C/C=C/c1ccc2c(c1)O[C@H](CN(C)C(=O)NC1CCCCC1)[C@@H](C)CN([C@@H](C)CO)S2(=O)=O | -44 | -5 | · | · | ·
CO[C@@H]1CN(C)C(=O)c2cc(NC(=O)c3cnccn3)ccc2OC[C@@H](C)N(C(C)=O)C[C@@H]1C | -7 | 3 | · | · | ·
Cc1cc(Oc2ccccc2)nc(-c2ccccc2O)n1 | 104* | 4 | 8 | · | 0
CC(C)c1ccc(N(C(=O)c2snc(C(N)=O)c2N)C(C(=O)NC2CCCC2)c2ccncc2)cc1 (configuration not stated) | 12 | · | 14 | i | 44*
O=C(NC1CCCC1)N[C@H]1CC[C@H](CC(=O)N2CCOCC2)O[C@H]1CO | 3 | 8 | · | · | ·
COc1ccc(-c2noc(CCCOc3ccc(Cl)cc3Cl)n2)cc1 | 109* | 7 | 4 | i | -1
Cc1cccc(N2CCN(c3cc(C)nc4nnnn34)CC2C)c1 (configuration not stated) | · | 21 | 19 | i | -1
COc1ccccc1-c1ccc2c(c1)O[C@@H](CN(C)CC1CC1)[C@H](C)CN([C@@H](C)CO)S2(=O)=O | -128 | -10 | · | · | ·
COc1ccc2nc(N(CCN(C)C)C(=O)c3ccc4ccccc4c3)sc2c1 | 0 | 1 | 5 | i | 0
Cc1noc(C)c1NC(=O)Nc1ccc2c(c1)C(=O)N(C)[C@H]1CC[C@H](CC(=O)Nc3ccccc3F)O[C@@H]1CO2 | 16 | -1 | · | · | ·
COc1ccc2cc(C(C)C(=O)N3CCC(C(N)=O)CC3)ccc2c1 (configuration not stated) | -1 | 13 | -9 | i | 28*
Cc1ccc(NC(=O)CSCC(=O)Nc2ccc(N3CCOCC3)c(Cl)c2)cc1 | 121* | -10 | 39 | i | 0
